{"source": "PubChem BioAssay (NCI)", "note": "About 83,000 compounds went through this panel and 20% of them were active in at least one assay; those are over-represented in the sample as a whole.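 How to read the values: 0–100, growth inhibition (40 = 60% inhibited); 0, no net growth; -100 to 0, cell death (-40 = 40% of starting cells died; -100 = all dead).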 Values without a mark were called inactive. Activity calls are given as the source filed them. How the source made its calls: active means growth percent below 10; inactive means the rest."}
{"tested_on": "HL-60(TB) leukemia", "experiment": "NCI-60 one-dose screen, 48 h (100 = growth as untreated, 0 = no growth, -100 = all killed)", "details": "10 µM unless noted"}
{"smiles": "CCOC(=O)C1=C(C)NC(SCc2cc(=O)oc3ccc(F)cc23)=N[C@@H]1c1cccc2ccccc12", "growth": "78.4%"}
{"smiles": "COc1cccc(/C=N/C(=S)NC2(C)C3CCC(C3)C2(C)C)c1O", "note": "(stereo not given)", "growth": "75.5%"}
{"smiles": "O=C(NCCCNc1cc(-c2cn(-c3ccccc3)nc2-c2cccc(O)c2)ccn1)c1cccc(O)c1", "growth": "35.2%"}
{"smiles": "CC(=O)OC1CC2CCC1(C)C2(C)C", "note": "(stereo not given)", "growth": "103%"}
{"smiles": "CC(=O)N1N=C(c2ccc(F)cc2)CC1c1sc(N(C)Cc2ccccc2)nc1Cl", "note": "(stereo not given)", "growth": "109%"}
{"smiles": "CC(=O)c1cc(C(=O)c2ccc3c(c2)Sc2ccccc2N3)c2c(C)cc(C)cn12", "growth": "-12.6% (active)"}
{"smiles": "CCCCCCC(CC#N)(CCC)CCCC", "note": "(stereo not given)", "growth": "112%"}
{"smiles": "CCn1cc(-c2ccnc3[nH]c(-c4cccc(CN(C)C)c4)cc23)c(-c2ccc(NC(=O)N(C)C)cc2)n1", "growth": "-40.6% (active)"}
{"smiles": "NCCCNc1nc2ccccc2c2c(=O)c3cc(F)cc(F)c3sc12", "growth": "61.2%"}
{"smiles": "CCOC(=O)c1c(C)[nH]c(C(=O)CCC(=O)OC)c1C", "growth": "94.9%"}
{"smiles": "COc1ccc(/C=C(/C(=O)N2CCCC2)c2cc(OC)c(OC)c(OC)c2)cc1", "growth": "-14.7% (active)"}
{"smiles": "COc1ccc(/C=C(\\c2cc(OC)c(OC)c(OC)c2)c2nnc(-c3cccs3)o2)cc1", "growth": "92%"}
{"smiles": "CC/C=C1/C(=O)C=C[C@@H]1C/C=C\\CCCC(=O)OC", "growth": "5.31% (active)"}
{"smiles": "COc1ccc(-c2cc3c4c(nc5ccccc5c4c2)CC(c2cc(OC)c(OC)c(OC)c2)O3)cc1", "note": "(stereo not given)", "growth": "106%"}
{"smiles": "COc1cnc2c(c1)C(=O)c1c-2n(CCCn2ccnc2)c(=O)c2cc(Cl)ccc12", "growth": "-26.1% (active)"}
{"smiles": "CC(=O)O[C@H]1[C@@H]2OC(=O)C(CSc3ccccc3)[C@@H]2C[C@H]2O[C@]2(C)CC/C=C(\\C)CCC[C@@H]1C", "note": "(stereo not given in full)", "growth": "25.8%"}
{"smiles": "O=C1c2ccccc2C(=O)c2sc(Nc3cccc(Cl)c3)nc21", "growth": "-18.7% (active)"}
{"smiles": "COc1ccc(/C=C/C(=O)c2ccc(NC(=O)CSc3nc4c([nH]3)c(=O)n(C)c(=O)n4C)cc2)cc1OC", "growth": "99.5%"}
{"smiles": "CCC[S@@](=O)c1ccc2nc(NC(=O)OC)[nH]c2c1", "growth": "56.6%"}
{"smiles": "COc1cc(C(C)(C)C)cc(OC)c1C(O)(c1c(OC)cc(C(C)(C)C)cc1OC)c1c(OC)cc(C(C)(C)C)cc1OC", "growth": "-63.7% (active)"}
{"smiles": "O=C(Nc1ccc(I)cc1)c1cccc([N+](=O)[O-])c1O", "growth": "9.44% (active)"}
{"smiles": "Cc1ccc(/C=C(\\C#N)C(=O)Nc2ncc(Cc3cc(Cl)ccc3Cl)s2)o1", "growth": "22.5%"}
{"smiles": "O=C(O)CN1C(=O)c2cccc3cccc(c23)C1=O", "growth": "118%"}
{"smiles": "CNCc1cccc2c1OCCOCCOCCNS(=O)(=O)c1ccc(cc1)-c1cnc(N)c(n1)C(=O)N2", "growth": "-10.8% (active)"}
{"smiles": "CC(C)(C)c1cc(C(=O)Nc2cc3ccccc3cc2C(=O)NCCN)cc(C(C)(C)C)c1", "growth": "-68.9% (active)"}
{"smiles": "COc1cc(OC)cc(-c2n/c(=C\\c3c(O)[nH]c4ccc(OC)cc34)cc3c2=Nc2ccccc2-3)c1", "growth": "80%"}
{"smiles": "O=[N+]([O-])c1cc(Cl)c2[nH]c3c(Cl)cc([N+](=O)[O-])cc3c2c1", "growth": "-28.5% (active)"}
{"smiles": "O=C1CCCCN1CCCCC#Cc1ccccc1C#Cc1ccccn1", "growth": "78.2%"}
{"smiles": "C=CCn1c(SCC(=O)Nc2ccc(C(=O)/C=C/c3ccc(Cl)cc3)cc2)nnc1-c1cc(OC)c(OC)c(OC)c1", "growth": "97.7%"}
{"smiles": "CCN(CC)CCOc1nc2ccc(OC)cc2c2c1-c1ccc(OC)cc1C2=O", "growth": "19.2%"}
{"smiles": "Cc1cc(Nc2ccc(Cl)cc2)nc(NCCCNc2ccnc3cc(Cl)ccc23)n1", "growth": "-76.8% (active)"}
{"smiles": "CN1CCN(Cc2ccc(NC(=O)c3[nH]ncc3Nc3ncnc4sc5c(c34)CCCC5)cc2)CC1", "growth": "-67.4% (active)"}
{"smiles": "CCCCCN1C=C/C(=C\\C(=O)N2CCCc3ccccc32)c2ccccc21", "growth": "54.8%"}
{"smiles": "CCN(CC)CCCC(C)Nc1c2ccc(C)cc2nc2ccc(OC)cc12", "note": "(stereo not given)", "growth": "11.4%"}
{"smiles": "CCC(=O)Oc1ccc(/C(=C(\\C)c2ccccc2)c2ccc(OCCN3CCCCC3)cc2)cc1", "growth": "68.2%"}
{"smiles": "ClC(Cl)(Cl)c1nc2nccnc2[nH]1", "growth": "103%"}
{"smiles": "O=C1NC(=S)S/C1=C\\c1cccc([N+](=O)[O-])c1", "growth": "83.8%"}
{"smiles": "Nc1nc(SCc2cccc([N+](=O)[O-])c2)c2[nH]cnc2n1", "growth": "94.9%"}
{"smiles": "CC(=O)Nc1nc2c(s1)CCc1c-2cn(S(=O)(=O)c2ccccc2)c1-c1ccccc1", "growth": "71%"}
{"smiles": "O=C1c2ccccc2C(=O)c2c(Nc3ccc(CCO)cc3)ccc(O)c21", "growth": "83.9%"}
